Assay outcomes from PubChem.
ALR inh: inhibitors of human ALR sulfhydryl oxidase, primary screen, biochemical, H2O2 detection, HRP-luminol luminescence, single point; FAD-linked sulfhydryl oxidase ALR (Homo sapiens), P55789; purified ALR, DTT oxidation; inhibition, % (test concentration not listed); 290,000 tested, 3.8% active; AID 485317, 2010;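 active means mean replicate inhibition above about 79%, with every replicate also reaching it, limit read from the data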
Target sequence (P55789 whole entry, looked up): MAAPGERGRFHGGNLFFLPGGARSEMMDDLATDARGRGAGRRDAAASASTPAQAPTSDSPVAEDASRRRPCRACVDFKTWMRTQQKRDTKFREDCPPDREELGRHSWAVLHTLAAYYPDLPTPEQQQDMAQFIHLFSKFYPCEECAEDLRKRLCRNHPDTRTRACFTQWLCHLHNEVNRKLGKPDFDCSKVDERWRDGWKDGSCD
M18AAP inhibitor: PfM18AAP inhibitors, malaria aminopeptidase, primary screen, biochemical, QFRET, recombinant enzyme. inhibition, % at 7.35 µM. 290,000 tested, 1.2% active. H-Glu-NHMec fluorogenic cleavage;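 active means inhibition above the campaign mean inhibition over all tested compounds plus 3 SD, cut at about 28% in these data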;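 further: 0% = plate median of test compound wells and 100% = 2 mM ZnCl2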
MIN6 prolif: inducers of MIN6 beta-cell proliferation, primary screen, ATP luminescence, uHTS. MIN6 cells proliferation, ATPlite luminescence, 48 h; cells starved in 0.2% serum; 100% = growth in 10% serum. proliferation, % at 10 µM. 330,000 tested, 0.29% active. AID 2380, 2010;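 active means compounds whose signal lies at least 3.5 SD above the mean of all wells on their plate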;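 further: 0% = DMSO-treated cells in low-serum medium and 100% = 10% serum control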
GASC-1 inh: inhibitors of GASC-1 histone demethylase, primary screen, biochemical, fluorescence, DELFIA europium; Lysine-specific demethylase 4C (Homo sapiens), Q9H3R0; GST-JMJD2C(1-420) H3K9me3 demethylation; inhibition, % at 2.35 µM; 330,000 tested, 0.069% active;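 active means more than half of a compound's replicate wells show inhibition beyond 50%, single wells judged on their own value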;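 further: signal counts dimethyl H3K9 product captured on neutravidin plate; 0% = median of DMSO wells and 100% = 0.3 times that DMSO median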
Target sequence (Q9H3R0 1-420 limits assumed): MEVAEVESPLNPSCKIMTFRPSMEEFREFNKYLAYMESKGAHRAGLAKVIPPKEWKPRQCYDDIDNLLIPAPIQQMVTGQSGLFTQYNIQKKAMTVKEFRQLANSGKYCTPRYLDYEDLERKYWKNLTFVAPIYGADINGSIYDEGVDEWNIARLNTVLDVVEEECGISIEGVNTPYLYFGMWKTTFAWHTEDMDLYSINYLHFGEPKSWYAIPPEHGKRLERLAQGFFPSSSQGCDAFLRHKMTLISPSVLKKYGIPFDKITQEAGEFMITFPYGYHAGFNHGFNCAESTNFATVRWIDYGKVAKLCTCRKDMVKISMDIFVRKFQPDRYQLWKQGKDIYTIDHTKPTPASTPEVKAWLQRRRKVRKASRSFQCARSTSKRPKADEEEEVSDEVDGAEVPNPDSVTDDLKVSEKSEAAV
Granule exo inh: LAMP-1 surface exposure blockers, TALL-104 cells – cell-based, flow cytometry, MLPCN library, primary screen; TALL-104 LAMP-1 surface exposure; cells stimulated with thapsigargin and PMA; inhibition, % at 10 µM; 360,000 tested, 0.66% active;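 active means inhibition above about 55%, limit read from the data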
SMARCA2 act: SMARCA2 (BRM) function activators, primary screen, cell-based, luminescence, high throughput. 370,000 tested, 1% active. MG213 cells, MMTV-luciferase reporter, dexamethasone, overnight. AID 652017, 2013. activation, % at 9.1 µM; in the data active means activation above about 7.8%;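 further: 0% = vehicle wells and 100% = reference activator wells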
SMARCA2 conf: SMARCA2 (BRM) function activators, confirmation, cell-based, luminescence, triplicate | shares compounds with SMARCA2 act | MG213 cells, MMTV-luciferase with dexamethasone, overnight; MG213 cells expressing E1A, Rb sequestered; DMSO wells 0%, reference activator 100% | 3,500 tested, 30% active | activation, % at 9.1 µM;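 active means activation above its plate's cutoff, the mean activation of tested wells plus 3 SD, cut at about 7.9% in these data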
GAL4-VP16 Luc: GAL4-VP16 luciferase reporter activation, counter-screen for SMARCA2 (BRM) activator project, cell-based, pG5luc, luminescence, high throughput; 3,500 tested, 41% active; AID 686939, 2013; activation, % at 9.1 µM; HEK293 GAL4-VP16 pG5luc reporter; scaled: DMSO wells 0%, SAHA wells 100%; shares compounds with SMARCA2 act;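 active means activation above the solvent-only control well mean plus 3 SD, averaged across control plates, cut at about 5.2% in these data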
* = called active by the depositor; . = not tested or not shown. A selection: hits, their analogues and other compounds. The true share with any hit is near 5.4%.

SMILES	ALR inh	M18AAP inhibitor	MIN6 prolif	GASC-1 inh	Granule exo inh	SMARCA2 act	SMARCA2 conf	GAL4-VP16 Luc
Cc1ccc(C(=O)N2CCCC(C(F)(F)F)C2)cc1S(=O)(=O)N1CCOCC1 (stereo unspecified)	-1	.	-2	3	-4	8.0*	-1	0
O=C(COC(=O)c1nc(Cl)c(Cl)c(Cl)c1Cl)NCc1ccccc1	.	.	-6	.	4	21*	53*	1
COC(=O)c1cccc(NC(=O)/C=C/c2ccc3c(c2)OCO3)c1	.	-2	-2	-9	0	8.2*	-2	4
COc1ccc(C=NN(C)C(=O)Nc2cccc(Cl)c2)cc1OC	.	.	.	.	.	2	.	.
Cc1cc(C)nc(Sc2c(C)n[nH]c2C)n1	3	1	-2	2	-1	1	.	.
COC(=O)[C@]12C[C@H](CC(=O)NCc3cccs3)C(=O)N(CCc3ccc(OC)c(OC)c3)C1=C[C@H](C(C)(C)C)O[C@@H]2C	.	.	.	.	.	1	.	.
COC(=O)[C@@]12CCCCC=C1N(CCc1ccc(Cl)cc1)C(=O)[C@H]2CC(=O)NCCC(C)C	.	.	.	.	.	-2	.	.
Cc1ccc(S(=O)(=O)N2CCCC2C(=O)N2CCN(c3ccccc3)CC2)cc1 (stereo unspecified)	.	.	.	.	.	5	.	.
CCC1(c2ccc(Cl)cc2)NC(=S)N(c2ccc(C)cc2)N1 (stereo unspecified)	-4	10	-3	14	0	9.3*	1	3
Brc1ccc(/C=N/Nc2nc3ccccc3o2)cc1	-5	-1	-1	0	-4	9.2*	3	14*
C/C(=N/NC(=O)c1ccccn1)c1c[nH]c2ccccc12	-8	12	-4	-2	-10	16*	12*	4
CCOC(=O)[C@@]12CCCC=C1N(CCc1ccc(Cl)cc1)C(=O)[C@H]2CC(=O)N1CCSCC1	.	.	.	.	.	-2	.	.
O=C(/C(=C\c1ccccc1)c1nc2ccccc2[nH]1)c1ccc(Cl)cc1	.	-6	0	2	46	-1	.	.
CCOC(=O)c1ccc2[nH]c3c(c2c1)CCCC3	98*	2	-4	9	-4	13*	7	8.9*
O=C(Nc1ccc(F)cc1)C(CCc1ccccc1)N1CCN(C(=O)c2ccco2)CC1 (stereo unspecified)	.	.	.	.	-12	8.7*	1	-1
S=C(c1ccc(-c2ccc(Br)cc2)o1)N1CCCCC1	-21	3	-5	-2	0	8.1*	16*	8.3*
Cc1ccc(N(C(=O)c2snc(C(N)=O)c2N)C(CC(C)C)C(=O)NC2CCCC2)cc1 (stereo unspecified)	2	-7	-2	2	48	1	.	.
COC(=O)N[C@H]1CC=C[C@@H]1Cc1cccc(Oc2ccccc2)c1	.	.	.	.	.	-1	.	.
CCOC(=O)c1cccc(NC(=O)c2cncc(Br)c2)c1	-16	0	-3	-4	2	9.0*	5	3
c1ccc(COc2ccc(OCCCN3CCCC3)cc2)cc1	-2	2	0	4	2	8.7*	7	9.8*
COc1ccc2[nH]c3c(=S)nc[nH]c3c2c1	99*	2	3	24	-3	9.7*	6	3
O=C(CNS(=O)(=O)c1ccc(Cl)s1)N1CCN(c2ccccn2)CC1	.	.	.	.	.	-5	.	.
Nc1c(Cl)c(Cl)nc(C(=O)N/N=C/c2ccco2)c1Cl	-1	4	-4	0	-2	-1	.	.
Cc1ccc(-c2nnc(/C=C/c3ccccc3)o2)cc1	-10	4	-3	11	-2	9.1*	7	10*
CN1C(=S)SC2CS(=O)(=O)CC21C (stereo unspecified)	-8	2	-1	8	-4	12*	-3	-1
SMILES	ALR inh	M18AAP inhibitor	MIN6 prolif	GASC-1 inh	Granule exo inh	SMARCA2 act	SMARCA2 conf	GAL4-VP16 Luc
O=c1cc(-c2ccc(O)cc2)oc2ccccc12	-16	6	-1	22	-4	9.0*	12*	9.0*
COc1ccc(-c2ccc(-c3noc(-c4ccccc4)n3)c(OC)n2)cc1	19	3	-4	6	2	12*	2	2
CCn1c(C)csc1=NC(=O)c1ccccc1O	1	4	1	10	-1	12*	4	8.0*
CN[C@H]1C[C@@H](c2ccccc2Br)N(C(C)=O)C[C@H]1CO	.	.	.	.	.	1	.	.
COc1ccccc1C(=O)Nc1nsc(-c2ccccc2)n1	.	3	-1	-4	-3	8.8*	13*	15*
O=c1cc2[nH]c3ccccc3c(=O)n2nc1-c1ccccc1	72	12	-2	15	-1	8.7*	9.5*	6.2*
COc1ccc(C(=O)Nc2cccc(/C(C)=N\NC(=O)c3ccoc3C)c2)cc1OC	.	-12	-2	8	-1	8.4*	-3	7.9*
O=C1c2cccc(NCCNCCO)c2C(=O)c2cccc(NCCNCCO)c21	.	.	.	.	-17	10*	-16	-1
O=C(Cc1ccccc1F)N1CCC(n2nnc3ncccc32)CC1	.	.	.	.	.	-6	.	.
CCn1c(-c2ccc(-c3ccccc3)cc2)c[nH]c1=S	-5	-16	-4	3	0	1	.	.
CC1(C(=O)NCCC(F)(F)F)Cc2c(-c3ccccc3)ccnc2O1 (stereo unspecified)	.	.	.	.	1	0	.	.
CCc1nc(SCc2cc(Cl)ccc2OC)n[nH]1	-17	-2	-2	-10	-4	9.4*	-1	0
O=C(NC(=S)Nc1cccc(O)c1)c1ccco1	-46	7	-5	-7	3	9.1*	6	7.6*
Oc1ccc(-c2csc(Nc3ncccn3)n2)c(O)c1	17	18	-3	-14	-5	9.4*	11*	10*
Cc1cccc(NC(=O)C2CCN(c3ncccn3)CC2)c1C	.	.	.	.	.	-1	.	.
CSC1=NSC2=NC(=O)/C(=C/c3coc4ccc(O)cc4c3=O)C(=N)N12	22	16	0	-3	-4	-1	.	.
CCCC[C@H](C(=O)N(CC)c1ccccc1)[C@@H](O)c1ccc(C(C)=O)cc1	.	.	.	.	.	-3	.	.
